# From PubChem
# The entries come from a sample that favours hits as a whole.
# IL1B secr inh: inflammasome signaling inhibition, IL-1 beta readout | THP-1 LPS/ATP IL-1B secretion, AlphaLISA, 16 h; active compounds read low | activity change, % at 57.5 µM | actives 4.7% (n = 360,000) | AID 743279; in the data active = activity change below about -50%; inconclusive = mostly about -30% to -49%
#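 Secreted IL-1B measured by AlphaLISA bead assay after 16 h compound exposure of THP-1 cells; compounds (final up to 57.5 uM) added 1 h before LPS (250 ng/mL) and ATP (1.25 mM) stimulation; lower signal means less secretion.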
# HT1080-NT tox: kills 2HG-producing HT-1080-NT fibrosarcoma cells | Potency, µM (highest dose often 46.1 µM), hits mostly cytotoxic | AID 686970 | actives 1.6% (n = 360,000) | HT-1080-NT fibrosarcoma viability, CellTiter-Glo ATP luminescence, 48 h;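 also: NT is the 2HG producing partner of a matched IDH1 knockdown line; nearly all actives have a fitted effect of over 55% in size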
#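 HT-1080-NT; 750 cells/well; 5% FBS RPMI; 48 h compound, 37 degrees C; CellTiter-Glo luminescence; curve fitting and curve-class assignment.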
# HT1080 IDH1KD tx: kills HT-1080 cells with IDH1 knockdown; HT-1080 IDH1 knockdown viability, ATP luminescence, 48 h; actives 2% (n = 360,000); AID 686971; Potency, µM (highest dose often 46.1 µM), usual class: cytotoxic
#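 In this qHTS, HT-1080 cells depleted of IDH1 are exposed for 48 h at 37 °C to compound titrations. Toxicity is scored from CellTiter-Glo luminescence, with DMSO as full viability and medium alone as none.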
# ALOX12 inh: blocks human arachidonate 12S-lipoxygenase. P18054. purified 12hLO, xylenol orange hydroperoxide absorbance. Potency, µM (top dose mostly 108 µM), most hits filed as inhibitors. actives 1.1% (n = 580,000)
# Target sequence (P18054 whole entry, looked up): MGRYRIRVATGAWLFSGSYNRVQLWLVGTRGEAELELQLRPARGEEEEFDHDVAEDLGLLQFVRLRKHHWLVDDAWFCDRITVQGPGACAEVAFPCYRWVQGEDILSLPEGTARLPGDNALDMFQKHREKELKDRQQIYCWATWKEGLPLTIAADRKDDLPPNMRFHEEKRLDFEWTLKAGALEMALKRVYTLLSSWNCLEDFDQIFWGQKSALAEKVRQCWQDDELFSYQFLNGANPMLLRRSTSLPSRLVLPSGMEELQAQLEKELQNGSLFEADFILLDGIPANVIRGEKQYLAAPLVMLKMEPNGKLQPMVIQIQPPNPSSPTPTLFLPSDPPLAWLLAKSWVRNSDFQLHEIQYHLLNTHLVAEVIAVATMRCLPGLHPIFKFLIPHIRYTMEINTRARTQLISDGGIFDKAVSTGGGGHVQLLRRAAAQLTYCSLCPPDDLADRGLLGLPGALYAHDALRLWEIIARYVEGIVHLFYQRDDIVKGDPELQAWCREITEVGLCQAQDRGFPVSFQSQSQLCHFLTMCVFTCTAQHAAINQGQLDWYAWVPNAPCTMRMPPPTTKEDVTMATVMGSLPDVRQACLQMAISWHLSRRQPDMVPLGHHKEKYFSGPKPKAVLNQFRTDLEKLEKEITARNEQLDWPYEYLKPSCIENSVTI
#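 Purified human 12hLO (150 nM final) in 25 mM Hepes, 0.01% Triton X-100, pH 7.0 was preincubated 15 min at room temperature with compound. Then 40 uM arachidonic acid was added, 30 min. Hydroperoxide was read by Fe-XO absorbance ratio 573/405 nm.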
# TDP1 cell noCPT: qHTS for Inhibitors of human tyrosyl-DNA phosphodiesterase 1 (TDP1): qHTS in cells in absence of CPT | DT40 Tdp1-/- hTDP1 cells, no CPT, ATP luminescence, 48 h | Potency, µM (top dose mostly 46.2 µM), hits mostly inhibitors | actives 15% (n = 420,000) | AID 686978, 2013; also: nearly all actives have a fitted effect of over 55% in size
#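 No-CPT arm: Tdp1-/-;hTDP1 DT40 cells (400/well) plus compounds, incubated ≥48 hr at 37 °C. Readout CellTiter-Glo luminescence.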
# TDP1 cell CPT: growth inhibition of DT40 Tdp1-/-;hTDP1 cells with camptothecin (screen for TDP1 inhibitors); actives 12% (n = 420,000); chicken DT40 Tdp1-/-;hTDP1 cells + 20 nM CPT, ATP luminescence, 48 h; Potency, µM (titrated, usually from 46.2 µM), usual class: inhibitors; also: nearly all actives have a fitted effect of over 55% in size
#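 Chicken DT40 Tdp1-/- cells stably complemented with human TDP1 were seeded at 400 cells/well in medium containing 20 nM camptothecin, exposed to pin-transferred compounds, and grown at 37 °C for at least 48 hr. Viability was read as ATP luminescence.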
# Numbers stand for hits; - = inactive; ? = inconclusive; . = no result given; [ ] = another dose, or the depositor's remark. Unless noted, calls follow the shape of the dose curve; as a rule, active = well fitted curve in the direction sought with a large enough effect; inconclusive = small, poorly fitted or top-dose-only effect, or another doubt; inactive = no such curve, though single readings can be large; an effect the other way counts as inactive or inconclusive.
SMILES,IL1B secr inh,HT1080-NT tox,HT1080 IDH1KD tx,ALOX12 inh,TDP1 cell noCPT,TDP1 cell CPT
CCOC(=O)C1=CN(c2ccc(OCC)cc2)C=C(C(=O)OCC)C1c1ccc(SC)cc1,.,.,.,-,.,.
Cc1onc(-c2c(F)cccc2Cl)c1C(=O)Nc1sc2c(c1C#N)CCC(C(C)(C)C)C2 (stereo not drawn),?,-,-,?,16.4µM,?
CCOC(=O)C1(C)CCCCCN1C(=O)c1ccc(OC)cc1 (stereo not drawn),-,-,-,-,?,16µM
C#CCn1cc(C=C2C(=O)c3ccccc3C2=O)c2ccccc21,-,-,-,-,21µM,23µM
CCOC(=O)C1CCN(C(=O)c2c(-c3ccccc3)noc2C)CC1,-73,-,-,-,-,-
Cc1ccc(S(=O)(=O)N(C)C)cc1-n1c(SCC(=O)Nc2ccc(F)c(F)c2F)nc2ccccc2c1=O,-,-,-,-,20.6µM,14.6µM
Cc1ccccc1-c1nc2cc(NC(=O)c3cccs3)ccc2o1,.,.,.,-,.,.
CCc1cc(C(=O)NCC(c2cccs2)N2CCOCC2)sc1C (stereo not drawn),-,-,-,-,23µM,?
CCCSc1nnc(NC(=O)CCc2ccccc2)s1,-,-,-,-,-,-
O=C(OCc1nnc(-c2ccccc2)o1)c1cc(S(=O)(=O)N2CCOCC2)c(Cl)cc1Cl,-101,-,?,-,7.3µM,21µM
O=C(CC[C@@H]1CNC(=O)[C@@H]2C[C@H](NCc3ccc(CO)o3)CN12)NCc1ccccc1,.,.,.,-,.,.
N#CC1=C(N)OC2=C(C(=O)CC(c3ccccc3)C2)C1c1ccc(Br)cc1 (stereo not drawn),.,.,.,11.2µM,.,.
CNC(=O)COc1ccccc1C(=O)Nc1ccccc1,.,.,.,.,-,-
COc1ccc(-c2cc(N3CCCC3)n3ncnc3n2)cc1,?,-,-,-,?,?
Cc1cccc(-c2nnn3c2nc(NCCc2ccc(S(N)(=O)=O)cc2)c2ccccc23)c1,-,-,-,?,16µM,15µM
O=C(c1ccc(-c2ccccc2)cc1)N1CCN(c2nc3ccccc3o2)CC1,-,-,-,-,?,-
COc1ccc(C2Oc3ccccc3C3=C2C(c2cccs2)n2ncnc2N3)cc1 (stereo not drawn),-,?,8.2µM,?,23.1µM,20.6µM
CCCc1nc2ccccc2n1CC(O)c1ccc(F)cc1 (stereo not drawn),.,.,.,-,.,.
COc1cccc(-c2cc3nc(NCc4ccccc4F)n(C)c(=O)c3s2)c1,-,-,-,?,16µM,23µM
C=CCn1c(SCCC)nc2c1c(=O)n(C)c(=O)n2C,.,.,.,-,.,.
Cc1ccc(Cl)cc1N1CCN(C(=O)CN2CC3CC(C2)[C@H]2CCCC(=O)N2C3)CC1 (stereo partly drawn),.,.,.,-,.,.
CC(=O)N1CCc2c(nc(-c3ccccn3)nc2N(C)CCCN(C)C)C1,.,.,.,-,.,.
Cc1ccc(C(=O)n2c(-c3ccccc3)cnc2SCC(=O)Nc2ccc(C)cc2C)cc1,-,-,-,-,26µM,?
COCC1CCN(C(=O)c2cc(COc3ccc4c(c3)CCCC4)on2)C1 (stereo not drawn),-62,-,-,-,-,?
Cc1ccc(/C=C(\C#N)C(=O)Nc2cccc(Cl)c2)o1,.,.,.,-,-,1.3µM
SMILES,IL1B secr inh,HT1080-NT tox,HT1080 IDH1KD tx,ALOX12 inh,TDP1 cell noCPT,TDP1 cell CPT
COC1CCCN(C(=O)c2ccc(OC3CCN(S(=O)(=O)N(C)C)CC3)cc2)C1 (stereo not drawn),-,-,-,-,?,-
O=C(C[n+]1cc(-c2ccc(Cl)cc2)n2c1CCC2)Nc1nc(-c2ccc(F)cc2)cs1,-,-,-,-,18µM,?
COC(=O)c1ccc(OCC2c3cc(OC)c(OC)cc3CCN2C(=O)COc2ccc(Cl)cc2)cc1 (stereo not drawn),.,.,.,-,29.1µM,20.6µM
Cc1nc(-n2nc(C)c(CCC(C)C)c2C)sc1C(=O)Nc1cccc(Cl)c1,.,.,.,-,?,?
CC(C(=O)Nc1ccccc1-c1ccccc1)N(C)Cc1nc2ccccc2c(=O)[nH]1 (stereo not drawn),-,23µM,23µM,-,21µM,13µM
CNC(=O)CCn1ncc2cc(OC3CCc4cccc(-c5cccnc5)c43)ccc21 (stereo not drawn),.,.,.,-,.,.
COc1ccc(-c2ccc(NS(=O)(=O)c3cccc(C)c3)cc2)nn1,.,.,.,-,29µM,?
Cc1cc(S(=O)(=O)Nc2cccc(C(F)(F)F)c2)sc1C(=O)O,.,.,.,-,.,.
O=C(CCc1ccccc1)N1CC=C(c2c[nH]c3ccccc23)CC1,.,.,.,-,.,.
O=C1CCCCCN1Sc1ccccc1,-101,-,-,16µM,5.2µM,5.8µM
CC1=C(C(=O)Nc2ccc(C)cc2C)C(c2ccccc2)n2ncc(C(=O)Nc3ccccc3)c2N1 (stereo not drawn),.,.,.,-,?,?
CNC(=S)Nc1ccc(Cc2ccncc2)cc1,-,-,-,?,-,-
COc1ccc(OC)c(NC(=O)COC(=O)c2c3c(nc4ccccc24)CCCC3)c1,-,?,?,-,20.6µM,23.1µM
Cc1ccc(OCC(=O)Nc2ccc3c(c2)OCO3)cc1C,-,-,-,-,26µM,-
O=C(Cc1ccc(F)cc1)N1CCC(c2nn(-c3ccc(Cl)cc3)c(=O)[nH]2)CC1,.,.,.,28µM,.,.
Cc1ccc(-n2nc3c(=O)n(CCCC(=O)NCc4ccc(Cl)cc4)nc(C)c3c2C)cc1,-,-,-,-,13µM,23µM
CCOC(=O)c1c(C)[nH]c(CCC(=O)NCc2ccccc2Cl)c1C,.,.,.,-,21µM,?
CN(c1ccccc1)S(=O)(=O)c1cccc(NC(=O)Cn2cnc3ccccc3c2=O)c1,-,-,-[9.24 µM],-,16.4µM,20.6µM
COc1ccc(-c2cc3nc4c(c(=O)n3[nH]2)CN(C(=O)CCCc2nc3ccccc3s2)CC4)cc1,.,.,.,-,.,.
O=C1c2ccccc2[C@@H]2C[C@@H](O)[C@H](Nc3ccccc3)CCN12,-,-,-,-,-,-
